Results from PubChem BioAssay AID1159580 (chemical genetic matrix, 2015).
Among all 5,500 compounds or so, about 2,000 (36%) were called active. About 18% were inconclusive and are not listed. No stated cut-off is given here; in the data, active means normalized growth mostly below about 0.91 (no sharp cut-off); inconclusive means no clear call, values can overlap the other calls; inactive means mostly above about 0.92. The list shows a part of the results.

Experiment: chemical genetic growth profiling, strain panel (AID 1159580);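 further: tested at 20 µM; growth read once vehicle control cultures reached saturation at 30 °C; 1 = growth at the plate median or of vehicle wells; lower values mean less growth of the strain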
Conditions: S. cerevisiae deletion strains, growth OD

Measured: normalized growth

O=C(CSCc1nc(-c2ccc(Cl)cc2)cs1)N/N=C\c1cccs1
active: locus YLR113W, strain HOG1, hits give low values 0.831
inactive: locus YAR019C, strain CDC15, hits give low values 0.984 | locus YBL105C, strain PKC1, hits give low values 0.97 | locus YBR135W, strain CKS1, hits give low values 0.969 | locus YBR136W, strain MEC1, hits give low values 0.972 | locus YBR160W, strain CDC28, hits give low values 0.969 | locus YDL017W, strain CDC7, hits give low values 0.97 | locus YDL028C, strain MPS1, hits give low values 0.973 | locus YDL101C, strain DUN1, hits give low values 0.978 | locus YDL108W, strain KIN28, hits give low values 0.975 | locus YDL132W, strain cdc53, hits give low values 0.966 | locus YDL214C, strain PRR2, hits give low values 0.91 | locus YDR052C, strain DBF4, hits give low values 0.98 | locus YDR054C, strain cdc34, hits give low values 0.97 | locus YDR226W, strain ADK1, hits give low values 0.972 | locus YDR477W, strain SNF1, hits give low values 0.953 | locus YER123W, strain YCK3, hits give low values 0.908 | locus YER133W, strain GLC7, hits give low values 0.946 | locus YFL009W, strain cdc4, hits give low values 0.971 | locus YFL029C, strain CAK1, hits give low values 0.973 | locus YFR003C, strain YPI1, hits give low values 0.962 | locus YFR019W, strain FAB1, hits give low values 0.929 | locus YFR028C, strain CDC14, hits give low values 0.963 | locus YGR040W, strain KSS1, hits give low values 0.935 | locus YGR052W, strain FMP48, hits give low values 0.948 | locus YGR092W, strain DBF2, hits give low values 0.98 | locus YHR030C, strain SLT2, hits give low values 1.01 | locus YHR079C, strain IRE1, hits give low values 1.03 | locus YHR082C, strain KSP1, hits give low values 0.998 | locus YHR205W, strain SCH9, hits give low values 0.935 | locus YIL147C, strain SLN1, hits give low values 0.975 | locus YJL095W, strain BCK1, hits give low values 0.936 | locus YJL128C, strain PBS2, hits give low values 0.924 | locus YJL157C, strain FAR1, hits give low values 0.95 | locus YJR016C, strain ILV3, hits give low values 0.974 | locus YJR066W, strain TOR1 (second series), hits give low values 0.951 | locus YJR066W, strain TOR1, hits give low values 1.02 | locus YKL048C, strain ELM1, hits give low values 0.944 | locus YKL067W, strain YNK1, hits give low values 0.932 | locus YKL101W, strain HSL1, hits give low values 0.921 | locus YKL193C, strain SDS22, hits give low values 0.972 | locus YKL203C, strain TOR2, hits give low values 1 | locus YLR133W, strain CKI1, hits give low values 0.917 | locus YLR403W, strain SFP1, hits give low values 0.933 | locus YML070W, strain DAK1, hits give low values 0.93 | locus YMR001C, strain CDC5, hits give low values 0.976 | locus YMR205C, strain PFK2 (second series), hits give low values 0.942 | locus YMR277W, strain FCP1, hits give low values 0.98 | locus YNL006W, strain LST8, hits give low values 0.973 | locus YNL020C, strain ARK1, hits give low values 0.925 | locus YNL161W, strain CBK1, hits give low values 0.969 | locus YNL183C, strain NPR1, hits give low values 0.971 | locus YNL207W, strain RIO2, hits give low values 0.967 | locus YNL222W, strain SSU72, hits give low values 0.974 | locus YNL307C, strain MCK1 (second series), hits give low values 0.956 | locus YOL078W, strain AVO1, hits give low values 0.966 | locus YOL136C, strain PFK27, hits give low values 0.866 | locus YOR061W, strain CKA2, hits give low values 0.943 | locus YOR119C, strain RIO1, hits give low values 0.994 | locus YOR231W, strain MKK1, hits give low values 0.927 | locus YOR329C, strain SCD5, hits give low values 0.975 | locus YPL031C, strain PHO85, hits give low values 0.96 | locus YPL153C, strain RAD53, hits give low values 0.969 | locus YPL204W, strain HRR25, hits give low values 0.906 | locus YPL209C, strain IPL1, hits give low values 0.969 | locus YPL256C, strain CLN2, hits give low values 0.965 | locus YPR025C, strain CCL1, hits give low values 0.979 | locus YPR106W, strain ISR1, hits give low values 0.97 | locus YPR111W, strain DBF20, hits give low values 0.952 | strain NNK1, hits give low values 0.966 | strain TSCII, hits give low values 0.968

C=CCc1ccccc1OCC(O)CN[C@]1(C)CCC[C@H](C(C)(C)NC(=O)CBr)C1 (stereo partly drawn)
inactive: locus YAL040C, strain CLN3, hits give low values 1.01 | locus YER002W, strain NOP16, hits give low values 1.02 | locus YGR229C, strain SMI1, hits give low values 1.01 | locus YNL175C, strain NOP13, hits give low values 1.08 | locus YNL197C, strain WHI3, hits give low values 1.03 | locus YNL224C, strain SQS1, hits give low values 1.02 | locus YOR083W, strain WHI5 (second series), hits give low values 1.09
